Assay results: PubChem BioAssay (EPA / NIEHS)
Calls of active or inactive are those of the source. Rule for the calls: active = hit-call score of the fitted dose curve at least 0.9, where 1 is the maximum; inactive = score below 0.9.

Assay: CCTE_Shafer_MEA_acute_firing_rate_mean: CCTE's Neural Acute Assay for Mean Firing Rate, Shafer Lab (AID 2284009)
Method: CCTE_Shafer_MEA_acute assay is conducted using Axion Biosystems 48 well microelectrode array (MEA) plates and Maestro recording system. Each well of the MEA plate contains a grid of 16 microelectrodes embedded in the culture surface. Electrically active cells, such as neurons, can be cultured over the electrodes, and electrical activity in these cells can be recorded extracellularly. The spontaneous firing of neurons is captured from each electrode on a microsecond timescale providing both temporally and spatially precise data. […] The CCTE_Shafer_MEA_acute assay uses primary cultures of rat cortical neurons. As these cultures mature over time, neural networks develop functional activity and form cohesive networks in which electrical activity can be highly coordinated. Baseline 40-minute recordings are made on days post-plating 13 or 15, followed by a secondary 40-minute recording after chemical exposure.CCTE_Shafer_MEA_acute_firing_rate_mean is a component of the CCTE_Shafer_MEA_acute assay. It measures the frequency number of spikes (action potential firings) as the total number of spikes divided by the length of the recording in a microelectrode array (MEA) using Axion Biosystems Maestro 768 channel amplifier with the AxIS adaptive spike detector. The firing rate is divided by the number of electrodes to report a well-mean value. The recordings before and after chemical treatment are used to calculate a percent change in the mean firing rate in each well.Data from the assay component CCTE_Shafer_MEA_acute_firing_rate_mean was analyzed into 1 assay endpoint. This assay endpoint, CCTE_Shafer_MEA_acute_firing_rate_mean, was analyzed in the negative analysis fitting direction relative to DMSO as the negative control and baseline of activity. Using a type of functional reporter, gain or loss-of-signal activity can be used to understand electrical activity.
Spontaneous activity in the cortical cultures was recorded using an Axion Biosystems Maestro 768 channel amplifier and Axion Integrated Studios (AxIS) v1.8 (or later) software. The amplifier recorded from all channels simultaneously (gain = 1200 x; sampling rate = 12.5 kHz/channel): raw signals were filtered with a Butterworth band-pass filter (300-5000 Hz), which filters out slower local field potentials leaving only fast potentials, i.e., "spikes", arising from extracellular currents associated with action potentials (Pine 2006; Wheeler and Nam 2011). On-line spike detection of filtered signals was conducted with the AxIS adaptive spike detector, using a threshold of 8x the root mean squared (rms) noise on each channel. Any electrodes with rms noise levels greater than 5 uV were grounded (e.g., no data were recorded). Once grounded, an electrode was grounded for the duration of the experiment. All recordings were conducted at 37 C. Wells were deemed usable if on the day of the exposure >/= 10 electrodes were active (defined as >/= 5 spikes/min). On DIV 13 or 15, a minimum of three wells from one cortical culture preparation were treated with each compound (0.03-40 uM). Prior to recording baseline activity, each mwMEA plate was placed in the Maestro at 37 C and allowed to sit for 20 min while firing rates stabilized. Baseline activity (40 min) was recorded before the addition of each compound. An additional 40 min of spontaneous activity was recorded in the presence of each compound. Changes in network parameters relative to baseline were assessed following compound treatment.
For `N#Cc1cccnc1`, the outcome was “inactive”. In the case of `Oc1cc(Cl)c(Cl)cc1Cl`, the AC50 was 34200 nM (active). For `CCCCCCCCCCCCc1cccc(S(=O)(=O)O)c1`, the outcome was “inactive”. For `Clc1cccc(Cl)c1Cl`, the outcome was “inactive”. With `CN(C)C(=S)S` the outcome was “inactive”. With `CC1(C)[C@H](C(=O)O[C@H](C#N)c2cccc(Oc3ccccc3)c2)[C@@H]1/C=C(\Cl)C(F)(F)F` the AC50 was 1180 nM (active). In the case of `CC(C)[C@@H](Nc1ccc(C(F)(F)F)cc1Cl)C(=O)OC(C#N)c1cccc(Oc2ccccc2)c1` (stereo not given in full), the AC50 was 1250 nM (active). For `Cc1ccccc1OP(=O)(Oc1ccccc1C)Oc1ccccc1C`, the outcome was “inactive”. For `CCCCOC(=O)COC(=O)c1ccccc1C(=O)OCCCC`, the AC50 was 19.6 nM (active). With `OCCCCO` the outcome was “inactive”. With `CS(=O)(=O)c1ccc(C(=O)C2C(=O)CCCC2=O)c(Cl)c1COCC(F)(F)F` the outcome was “inactive”. For `CC(C)(C)c1ccccc1O`, the AC50 was 4870 nM (active). With `O=C(Cc1ccccc1)OCCc1ccccc1` the AC50 was 3 nM (active). For `Oc1ccc(Cc2ccc(O)cc2)cc1`, the AC50 was 3.77 nM (active). For `Cc1cc(C(F)(C(F)(F)F)C(F)(F)F)ccc1NC(=O)c1cccc(I)c1C(=O)NC(C)(C)CS(C)(=O)=O`, the AC50 was 1680 nM (active).
